# Source: PubChem BioAssay AID652254 (National Center for Advancing Translational Sciences (NCATS), 2013)
# Activity calls are given as the source filed them.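 How the source made its calls: active means potency for halving colony growth of 5 µM or lower; inconclusive means potency above 5 µM but below 10 µM; inactive means potency of 10 µM or higher.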
# Experiment: qHTS for Inhibitors of Ubiquitin-specific Protease USP2a Using CHOP2 as the Reporter: Clonogenic Assay
# Details: clonogenic colony formation, crystal violet, 10 days
# Description: Homeostasis of cellular proteins is maintained through a combination of synthesis and degradation. The pathway that accounts for the majority of protein degradation is the ubiquitin-proteasomal pathway. Ubiquitin (Ub) is highly conserved in all cells and the generation of a multi-Ub chain typically targets proteins for degradation by the proteasome. However, ubiquitination is highly reversible and dynamic. Deubiquitination, the reverse process, is catalyzed through the action of enzymes referred to as isopeptidases or deubiquitinating enzymes (DUBs). This group of enzymes is collectively responsible for maintaining adequate pools of free ubiquitin and regulating the ubiquitination status of cellular proteins. […] To further visualize and quantitate the effect of compounds on cell proliferation, a colony forming or clonogenic assay was performed in 6-well plates using HCT116 cells. […] The colonies were visualized on the Typhoon imager (GE) using Cy5 detection, and quantitated with the associated software. […]
# 2 mL 300 cells/well were dispensed into a 6-well plate in DMEM with 10% FBS and 1% Pen-Strep and then incubated for 48 hours at 37 deg C, 5% CO2. […] The plate is dried overnight and then read on a GE Typhoon FLA 9500 in end-point mode (Ex 635, Em Long-Pass Red Filter)
row,Structure (SMILES),Potency
1,Cc1ccc(S(=O)(=O)Nc2cc(C(F)(F)F)ccc2C(=O)Nc2nc(-c3ccccc3)cs2)cc1,3.6 µM (active)
